# Reference: the supplement of paper PMC13380429
# Tested on: Vero E6 infected with SARS-CoV-2
# Assay: morphology score (similarity to uninfected cells); higher = more like uninfected cells
# Conditions: 24 h
row,Structure (SMILES),morphology score
1,COC(=O)N1CC[C@@H]2[C@H]1CCC[C@@]2(O)C#Cc1cccc(C)c1 [mavoglurant] (10 µM),-0.125
2,CN1CCC(Nc2ncc3ncnc(Nc4ccc(F)c(Cl)c4)c3n2)CC1 (10 µM),0.0447
3,CCc1nc(-c2cccc(C)c2)c(-c2ccnc(NC(=O)c3ccccc3)c2)s1 (10 µM),0.171
4,NC(=O)c1nc(F)cnc1O [favipiravir] (10 µM),0.0924

# Tested on: Vero E6 infected with SARS-CoV-2
# Assay: SARS-CoV-2 infection rate relative to infected DMSO; higher = more infection, active = 60 or less
# Conditions: 24 h
row,Structure (SMILES),SARS-CoV-2 infection rate
1,C[C@H](CCC(=O)O)[C@H]1CC[C@H]2[C@@H]3C[C@H](O)[C@@H]4C[C@H](O)CC[C@]4(C)[C@H]3CC[C@]12C [Hyodeoxycholic acid (HDCA)] (10 µM),102% (inactive)
2,Cc1cccc(C)c1NC(=O)CN1CCN(CCCC(c2ccc(F)cc2)c2ccc(F)cc2)CC1 [lidoflazine] (10 µM),76.5% (inactive)
3,Nc1cc(-c2ccncc2)c[nH]c1=O [amrinone] (10 µM),112% (inactive)
4,N[C@@H](Cc1c[nH]c2ccccc12)C(=O)O [tryptophan] (10 µM),100% (inactive)
5,COc1cc(-c2cc(-c3cccc(O)c3)cnc2N)cc(OC)c1OC (10 µM),95% (inactive)
6,OC(CN1CCN(c2cccc(Cl)c2)CC1)C(c1ccccc1)c1ccccc1 (configuration not stated) (10 µM),96.5% (inactive)
7,C=CCN1C[C@H](C)N([C@H](c2ccc(C(=O)N(CC)CC)cc2)c2cccc(O)c2)C[C@H]1C (10 µM),105% (inactive)
8,CC[N+](C)(CC)CCC[n+]1c(-c2ccccc2)c2cc(N)ccc2c2ccc(N)cc21 [propidium-iodide] (10 µM),93.5% (inactive)
